Compounds with a hit are over-represented: about 6.2% of the library has one in this group of screens.
H9c2 protect: protects H9c2 cardiomyocytes from peroxide injury; H2O2 injury protection, ATPLite, 2 h; protection from H2O2 cell death, % at 20 µM; 0.63% of 360,000 active; AID 588492;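 active means compounds giving at least 50% protection of heart cells from peroxide-induced death in the single-dose screen, raw or plate-pattern-corrected value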;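 further: 0% = DMSO wells with peroxide and 100% = DMSO wells without peroxide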
AI-2 QS modul: Vibrio harveyi AI-2 quorum sensing modulation. Vibrio harveyi JMH597 AI-2 luminescence/OD600 ratio, 9 h; hits give low values; strain lacks LuxN and CqsS sensors; 0 = neutral-control median. activity change, % at 7.5 µM. 0.4% of 300,000 active. AID 2094; in the data active means activity change below about -75%, passing the limit was not always enough;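 further: luminescence divided by OD600 gain over 9 h not by final OD600 alone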
NR3A LBD binder: NR3A (human) ligand-binding domain modulation | NR3A LBD differential scanning fluorimetry, Tm shift; 0% = protein alone, 100% = glycine-bound protein | Tm shift relative to glycine control, % at 25 µM | 2.5% of 340,000 active | AID 1259313;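 active means melting temperature shift of at least 10% of the positive control shift, at one fixed dose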
AHR activator: activates the human aryl hydrocarbon receptor | AID 2796 | AHR-responsive luciferase reporter cells, luminescence | P35869 | 2.5% of 320,000 active | activation, % at 5 µM; in the data active means activation above about 47%;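 further: 0% = vehicle wells and 100% = reference agonist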
NTR1 agonist: activates human neurotensin receptor 1 | NTR1-U2OS beta-arrestin-GFP spot imaging, agonist mode | activation, % at 20 µM | P30989 | 0.17% of 330,000 active;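 active means activation at or above 40% of the spot to cytoplasm intensity ratio, with at least 20 cells analyzed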;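 further: 0% = DMSO without peptide and 100% = 100 nM NTR1 peptide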
Target sequence (P30989 whole entry, looked up): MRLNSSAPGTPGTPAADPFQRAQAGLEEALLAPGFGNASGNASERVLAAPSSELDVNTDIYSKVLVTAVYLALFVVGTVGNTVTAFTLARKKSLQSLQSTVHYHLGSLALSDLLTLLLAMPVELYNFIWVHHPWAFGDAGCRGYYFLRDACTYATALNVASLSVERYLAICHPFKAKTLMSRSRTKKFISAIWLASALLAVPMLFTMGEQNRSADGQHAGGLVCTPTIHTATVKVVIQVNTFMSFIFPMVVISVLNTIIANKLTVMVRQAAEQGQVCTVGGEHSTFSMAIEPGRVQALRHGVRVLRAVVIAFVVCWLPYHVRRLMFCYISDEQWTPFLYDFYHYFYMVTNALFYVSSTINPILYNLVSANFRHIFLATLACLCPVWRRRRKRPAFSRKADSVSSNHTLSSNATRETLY
SUMO Mot1 rescue: inhibitors of SUMOylation pathway: yeast Mot1-301 growth rescue | growth rescue, % at 18.8 µM | S. cerevisiae Mot1-301 growth rescue, ATP luminescence, 38.5C; percent above DMSO median, 100 means doubled | 1% of 320,000 active;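 active means every valid replicate shows activation above 250% relative to neutral control wells; inactive means the rest, any valid replicate at or below 250%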;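 further: OY570 slx delta 5 strain wells were the positive control but not used for scaling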
Active calls of the source: *; nt = no result given; ! = repeats disagree.

SMILES | H9c2 protect | AI-2 QS modul | NR3A LBD binder | AHR activator | NTR1 agonist | SUMO Mot1 rescue
CCc1ccc(C(=O)COC(=O)CNC(=O)C2CCCCC2)cc1 | -6 | nt | -1 | nt | -1 | nt
Cc1sc(N/N=C/c2cccnc2)nc1-c1ccccc1 | -12 | 23 | -14 | 1 | 11 | 19
Cc1cc(SCC(=O)N/N=C/c2ccc(O)c(O)c2)c(C)cc1Br | 54* | 9 | -6 | 3 | 1 | 6
CC(C)N1CC(C(=O)Nc2cccc([N+](=O)[O-])c2)CC1=O (stereo unspecified) | 1 | 36 | 2 | -1 | 1 | -2
Cc1ccc(Cl)c(OC(=O)c2ccc(N3CCOCC3)c([N+](=O)[O-])c2)c1 | -10 | 36 | 22* | 2 | 3 | -14
CCCC(C)c1nnc(NC(=O)C2CC(=O)N(CCc3ccc(F)cc3)C2)s1 (stereo unspecified) | -9 | 24 | -1 | 3 | 1 | 75
COc1ccc(-c2cc3nc(-c4ccccc4)cc(N4CCN(C(=O)c5ccoc5)CC4)n3n2)cc1 | 54* | nt | nt | nt | nt | nt
CC(C)CC(=O)Nc1cccc(-c2nc3ccccc3[nH]2)c1 | 0 | 5 | -9 | 58* | 3 | -4
O=C(NN1C(=O)C2C(c3ccccc3)C=CC(c3ccccc3)C2C1=O)c1cccc(Br)c1 (stereo unspecified) | 1 | 24 | 20* | 2 | 9 | -11
COc1ccc(C2=NOC(C(=O)NCc3ccco3)C2)cc1 (stereo unspecified) | 9 | 11 | 11* | 7 | -1 | -4
N/C(=N\OC(=O)c1cccc2ccccc12)c1cccc([N+](=O)[O-])c1 | -10 | 7 | 26* | 15 | 1 | -16
O=C(CSC1=NNC(c2ccccn2)S1)Nc1cccc(Cl)c1 (stereo unspecified) | 61* | 31 | 2 | 6 | 4 | 157
C#CCOCCOCCOCCNc1nc(N2CCOCC2)nc(N2CCN(C(=O)CCCCCCCCCCNC(=O)Cn3cc(CCCCCN)nn3)CC2)n1 | -2 | nt | 1 | 2 | 0 | -14
O=[N+]([O-])c1cc(Cl)cc(/C=N/Nc2nc3ccccc3s2)c1O | 0 | 89 | 20* | 22 | 3 | 33
COc1ccccc1C=CC(=O)C=Cc1ccccc1OC | 6 | nt | 1 | nt | nt | nt
Cc1cc(C)nc(SCC(=O)N/N=C\c2sccc2C)n1 | -1 | 9 | -1 | 63* | 0 | -2
CCn1c(=O)cc(OCC(=O)N2CCN(C(=O)c3ccco3)CC2)c2ccccc21 | -2 | 7 | 1 | 13 | -2 | 707*
COc1ccc([C@H]2CC(=O)C=C(c3cccc4c3Oc3ccccc3S4)C2)cc1OC | -5 | nt | 0 | 10 | 3 | -16
FC(F)(F)c1cccc(NC(=S)NCc2ccc(Cl)cc2)c1 | -30 | -2 | 20* | -1 | 3 | 7
CN(C)c1ccc(P(=O)(Nc2ccc([N+](=O)[O-])cc2)N2CCOCC2)c(NC(=O)c2cccs2)c1 (stereo unspecified) | 0 | 19 | 1 | 15 | 2 | -3
CCSc1nc(=S)n(Cc2ccccc2)c(C)c1C(C)=O | -5 | 22 | -3 | -1 | -1 | 9
COc1ccc(NC(=O)C2CCCN(S(=O)(=O)c3ccc(Cl)cc3)C2)cc1OC (stereo unspecified) | 8 | 13 | 0 | 8 | 1 | 11
CCCCCC(=O)N1C[C@H](O)[C@@H](n2cc(COC(=O)c3ccccc3)nn2)C[C@@H]1c1ccc(Cl)cc1 | -5 | nt | nt | nt | nt | nt
N=c1c(S(=O)(=O)c2ccc(Cl)cc2)cc2c(=O)n3ccccc3nc2n1C1CCCC1 | -6 | 4 | 8 | 1 | 7 | -6
COc1cc(/C=C/C(=O)OCC(=O)N2c3ccccc3NC(=O)C2(C)C)cc(OC)c1OC | 76* | nt | -4 | 4 | -1 | 2
SMILES | H9c2 protect | AI-2 QS modul | NR3A LBD binder | AHR activator | NTR1 agonist | SUMO Mot1 rescue
O=C(NCc1ccccc1F)C(c1ccccc1)c1ccccc1 | -1 | 16 | -1 | 4 | -2 | 1
CSc1nc(NS(=O)(=O)c2ccc(F)cc2F)nn1C | 1 | 17 | 1 | 0 | 1 | 1
CN1CCN(c2ccc(S(=O)(=O)N3CCCCC3)cc2NC(=O)/C=C/c2ccc(Cl)c([N+](=O)[O-])c2)CC1 | -2 | 25 | -6 | -3 | 2 | nt
COc1ccc(NC(=O)C(OC(=O)c2cnc(C)cn2)c2ccccc2)cc1Cl (stereo unspecified) | 4 | 16 | -3 | 7 | 1 | 4
O=C1NN(c2ccc(Br)cc2)C(=O)/C1=C\c1ccc(O)cc1O | -8 | -7 | 28* | 13 | 2 | -7
CCOc1ccc(NC(=O)CCn2c(=O)[nH]c3ccsc3c2=O)cc1 | 5 | 10 | 19* | -3 | -2 | 5
COc1ccc(-c2cc(C(F)(F)F)c(C#N)c(SCC(=O)O)n2)cc1OC | nt | -3 | nt | 11 | 3 | 304*
COc1ccc(OC)c2sc(NNC(=O)COc3ccccc3)nc12 | 12 | 24 | 0 | 79* | 0 | nt
CC(C)CNS(=O)(=O)c1ccc(CCC(=O)NCCc2ccccc2)cc1 | 7 | 6 | 2 | 3 | 2 | 7
O=C(Nc1cccc([N+](=O)[O-])c1)c1[nH]ncc1Cl | -1 | 16 | 1 | 75* | 0 | -17
Cc1ccc(F)c(S(=O)(=O)NC(=O)C2(C)CCN2C(=O)c2ccc(C3CCCCC3)cc2)c1 (stereo unspecified) | -3 | nt | nt | nt | nt | nt
COc1cc(/C=N/NC(=O)c2ccccn2)cc2c1OCO2 | -1 | 7 | -1 | 36 | 0 | 0
Cc1ccnc(SCCn2c(N3CCC(C)CC3)nc3c2c(=O)[nH]c(=O)n3C)n1 | 4 | nt | 13* | nt | nt | nt
Cc1ccc2nc(/C=C/c3cccc(F)c3)ccc2c1 | -10 | 2 | -30 | 48* | 1 | 17
COc1ccc(NC(=O)CN(C)C(=O)c2c(-c3ccccc3Cl)noc2C)cc1 | 4 | 5 | 2 | 2 | 0 | 19
CCCNC(=O)c1ccc2c(=O)c(O)c(-c3ccc(OC)cc3)[nH]c2c1 | 35 | -5 | -3 | 19 | -5 | -1
COC(=O)c1c(-c2ccc(OC)cc2)oc2ccccc12 | -3 | 6 | 2 | 4 | -4 | -4
CCOc1ccc(N=C2NC(=O)CS2)cc1 | 6 | 17 | -2 | 32 | -2 | 4
CC(=O)c1c(-c2ccc(C)cc2)nc2c3ccccc3ccn12 | 14 | 3 | 1 | 59* | 5 | -1
COc1cccc(C(=O)N(C)c2nnc(-c3ccncc3)s2)c1 | -11 | 6 | 1 | 0 | -1 | 1
O=c1cc(-c2ccncc2)oc2c1ccc1ccccc12 | 66* | 5 | 0 | 12 | 1 | 7
c1cc2c3c(cccc3c1)NC1(CCC3(CC1)Nc1cccc4cccc(c14)N3)N2 | -17 | 12 | 18* | 49* | 12 | -21
COc1ccc(/C=C/C(=O)c2ccc(NC(=O)c3cccs3)cc2)cc1OC | 12 | -6 | 16* | 11 | 0 | -9
COC1OCC(O)C(NC(=O)N(C)N=O)C1O (stereo unspecified) | 3 | nt | nt | nt | nt | nt
CC(C)CC(C(=O)NCC1CCCO1)N(C(=O)Cn1nnc(-c2ccc(F)cc2)n1)c1cccc(C(F)(F)F)c1 (stereo unspecified) | -2 | -3 | 3 | -1 | 3 | 2
COc1ccc(NC(=O)c2cccn(CC=C(C)C)c2=O)cc1 | -2 | -3 | -2 | 13 | 2 | 331*

Screening data (PubChem BioAssay)
